Test results taken from PubChem BioAssay (NCI).
Compounds without any hit were thinned out: in the full panel of roughly 83,000, 20% have a hit.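 Cells were grown in 96-well plates and exposed to the test compound at a single concentration for 48 hours; results are reported as percent growth, with values below 10 considered active.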 Activity calls are given as the source filed them.

What follows are molecules tested on BT-549 breast (assay: NCI-60 one-dose screen, 48 h (100 = growth as untreated, 0 = no growth, -100 = all killed)). Conditions: 10 µM.
Procedure: Growth inhibition of the BT-549 human tumor cell line is measured as a screen for anti-cancer activity. Cells are grown in 96 well plates and exposed to the test compound for 48 hours. Compounds are tested at a single concentration, which is 10^-5 M for most compounds. The reported endpoint is percent growth (GI% or GIPRCNT), where numbers from 0 - 100% represent growth inhibition, and numbers from -100% - 0 represent cell death. For example, a value of 40 represents 60% growth inhibition. A value of 0 means no net growth occurred over the course of the experiment. A value of -40 indicates 40% of cells at the beginning of the experiment died by the end of the experiment. A value of -100 means all cells are dead at the end of the experiment.
NCI-60 Human Tumor Cell Lines Screen was performed using the standard one-dose NCI protocol, which is described in more detail at https://dtp.cancer.gov/discovery_development/nci-60/default.htm.
Compounds with GIPRCNT values below 10 were considered active. Activity score was based on GIPRCNT using the following formula: […]
Score is 0 for GIPRCNT values of 100 or above, 50 for GIPRCNT values of 0, and 100 for GIPRCNT values of -100.

| Compound | growth |
| --- | --- |
| CCc1c(C(=O)NCc2c(O)ccc3cccc(O)c23)[nH]c(C)c1C(C)=O | 34.5% (inactive) |
| COc1ccc(Cn2cc3c(c2-c2cc(OC)c(OC)c(OC)c2)CCc2cnoc2-3)cc1[N+](=O)[O-] | 51.9% (inactive) |
| O/N=C1\CCC2CCCCC2C1 (stereo not given) | 105% (inactive) |
| COc1ccc(-c2cn[nH]c2-c2cc(OC)c(OC)c(OC)c2)cc1 | -13.8% (active) |
| Cc1cc(OI)c(C(C)C)cc1-c1cc(C(C)C)c(OI)cc1C | 111% (inactive) |
| CCOC(=O)c1cc(-c2ccccc2)nc(N)n1 | 103% (inactive) |
| CCOC(=S)Sc1ccc([N+](=O)[O-])cc1[N+](=O)[O-] | 24.1% (inactive) |
| COc1ccc(-c2cc(/C=C3\C(=O)Nc4cc(Cl)ccc43)[nH]n2)cc1OC | 80.1% (inactive) |
| COC(=O)C1(C(=O)OC)C2C(=O)C3C(C21)C3(C(=O)OC(C)(C)C)C(=O)OC(C)(C)C (stereo not given) | 101% (inactive) |
| Nc1nc2c(nnn2C2CC(O)C(CO)O2)c(=O)[nH]1 (stereo not given) | 61.5% (inactive) |
| COc1cc(-c2nc3ccc(C)cc3[nH]2)ccc1OCc1nnc(-c2ccc(CC(C)C)cc2)o1 | 101% (inactive) |
| Nc1ccn([C@@H]2O[C@H](COP(=O)(O)O[C@@H]3C[C@H](n4cc(F)c(=O)[nH]c4=O)O[C@@H]3COP(=O)(O)O[C@@H]3C[C@H](n4cc(F)c(=O)[nH]c4=O)O[C@@H]3COP(=O)(O)O[C@@H]3C[C@H](n4cc(F)c(=O)[nH]c4=O)O[C@@H]3COP(=O)(O)O[C@@H]3C[C@H](n4cc(F)c(=O)[nH]c4=O)O[C@@H]3COP(=O)(O)O[C@@H]3C[C@H](n4cc(F)c(=O)[nH]c4=O)O[C@@H]3COP(=O)(O)O[C@@H]3C[C@H](n4cc(F)c(=O)[nH]c4=O)O[C@@H]3COP(=O)(O)O[C@@H]3C[C@H](n4cc(F)c(=O)[nH]c4=O)O[C@@H]3COP(=O)(O)O[C@@H]3C[C@H](n4cc(F)c(=O)[nH]c4=O)O[C@@H]3COP(=O)(O)O[C@@H]3C[C@H](n4cc(F)c(=O)[nH]c4=O)O[C@@H]3COP(=O)(O)O[C@@H]3C[C@H](n4cc(F)c(=O)[nH]c4=O)O[C@@H]3COP(=O)(O)OCCOCCOCCOCCOCCOCCO)[C@H](O)C2O)c(=O)n1 (stereo not given in full) | 48.7% (inactive) |
| C[C@]12CC[C@H]3[C@@H](CC=C4C[C@@H](O)CC[C@@]43C)[C@@H]1CC[C@@H]2C(=O)C/C=N/O | 90.2% (inactive) |
| CN(C)c1ccc2cc(-c3cc4c(oc3=O)-c3ccccc3OC4O)c(=O)oc2c1 (stereo not given) | -17.4% (active) |
| O=C(Nc1ccc(Oc2ccc(Nc3nc4ccccc4s3)cc2)cc1)Nc1ccc(Cl)c(Cl)c1 | 59.5% (inactive) |
| O=C(NCCCl)c1cc(Cl)cc(Cl)c1 | 105% (inactive) |
| CCOC(=O)CSC(=S)SCC(=O)OCC | 106% (inactive) |
| CCOc1nc(-c2ccccc2)cc2c(O)c(C(=O)N/N=C/c3ccc(OC)cc3)[nH]c(=O)c12 | 123% (inactive) |
| Cc1ccc(C)c2c1sc1nc3n[nH]c(N)c3c(=N)n12 | 114% (inactive) |
| COc1cc(/C=C/C(=O)c2cc(-c3ccc(F)cc3)ccc2O)cc(OC)c1OC | 88% (inactive) |

| Compound | growth |
| --- | --- |
| O=C(Nc1cccc([N+](=O)[O-])c1)NN1CCCCCC1 | 107% (inactive) |
| CC(C)=C1CCC(C)C/C1=N\N=C(N)N (stereo not given) | 107% (inactive) |
| COc1ccc(-c2nnc(N3CCN(C(=O)CN4CCN(c5ccc(Cl)cc5)CC4)CC3)nc2-c2ccc(OC)cc2)cc1 | 59% (inactive) |
| Nc1c(CNCc2nnn(Cc3ccccc3)c2N)nnn1Cc1ccccc1 | 105% (inactive) |
| COc1cc(C(=O)n2nc(N)c3c(C)cc(C)nc32)cc(OC)c1OC | 79.7% (inactive) |
| CS(=O)(=O)Nc1ccc([N+](=O)[O-])cc1Oc1ccccc1 | 109% (inactive) |
| CCSc1nc2c([nH]1)c(=O)n(C)c(=S)n2C | 118% (inactive) |
| COc1ccc(C(=O)/C=C/c2cc(-c3ccc4c(c3)OCO4)n[nH]2)cc1OC | 41.4% (inactive) |
| CC(C)(C)CC(C)(C)c1ccc(O)c(Cc2ccc(Cl)cc2Cl)c1 | -95.1% (active) |
| CC(=O)Nc1ccc(Sc2ccc(NC(C)=O)cc2)cc1 | 95.5% (inactive) |
| COc1cc(Cn2c(-c3ccccc3)cc3c2-c2oncc2CC3)cc(OC)c1 | 8.36% (active) |
| N#Cc1ncc(-c2cc(F)ccc2F)c(NC2CCCCCC2)n1 | 76.2% (inactive) |
| COc1ccc(-c2nnc(COc3ccc(NC(=O)Nc4ccccc4)cc3F)o2)cc1 | 79.6% (inactive) |
| COCCNCC(O)Cn1c2ccc(Cl)cc2c2cc(Cl)ccc21 (stereo not given) | 11.2% (inactive) |
| O=C(NC1CCN(Cc2ccccc2)CC1)c1cc(-c2ccncc2)nc2ccc(Cl)cc12 | 35.4% (inactive) |
| CC(Oc1ccc(Cl)cc1)c1ccccc1 (stereo not given) | 114% (inactive) |
| COc1cc(C2C=C(c3ccc(Cl)c(Cl)c3)N=C3SC(C)=CN32)cc(OC)c1OC (stereo not given) | 58.7% (inactive) |
| C=C[C@]1(C)C=C2C(=O)[C@@]3(O)OC(=O)[C@@]4(CCCC(C)(C)[C@H]34)[C@@]2(O)CC1 | -93.7% (active) |
| CN(C)CCCN1c2ccccc2Sc2ccc(C(F)(F)F)cc21 | 25.7% (inactive) |
| NS(=O)(=O)c1ccc(N2N=C(c3ccc(-c4ccccc4)cc3)CC2c2ccc(Cl)cc2)cc1 (stereo not given) | 116% (inactive) |
